# HT1080NT lethal – kills 2HG-producing HT-1080-NT fibrosarcoma cells | HT-1080-NT fibrosarcoma viability, CellTiter-Glo ATP luminescence, 48 h | Potency, µM (highest dose often 46.1 µM), without a hit: at the top dose activity, negative = less viability, usual class: cytotoxic | actives 1.6% (n = 360,000) | AID 686970;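 further: NT is the 2HG producing partner of a matched IDH1 knockdown line; potency means the concentration at half of the fitted maximal effect; 0% = DMSO-treated cells and -100% = media-only wells without cells; nearly all actives have a fitted effect of over 55% in size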
#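 Toxicity toward the 2HG-producing NT line was scored as %Activity, normalised to DMSO and no-cell wells, from CellTiter-Glo luminescence after 48 hours' treatment.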
# TDP1 cell noCPT – qHTS for Inhibitors of human tyrosyl-DNA phosphodiesterase 1 (TDP1): qHTS in cells in absence of CPT; DT40 Tdp1-/- hTDP1 cells, no CPT, ATP luminescence, 48 h; actives 15% (n = 420,000); Potency, µM (titrated, usually from 46.2 µM), without a hit: top-dose activity change, negative = growth inhibition, hits mostly inhibitors; further: potency means the concentration at half of the fitted maximal effect; nearly all actives have a fitted effect of over 55% in size
#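 Readout: luminescence from CellTiter-Glo after 30 min in the dark at RT. Cells: DT40 Tdp1-/- with stable hTDP1, 400/well. Exposure: compounds alone, ≥48 hr, 37 °C.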
# HT1080 IDH1KD tx – HT-1080 IDH1 knockdown cell toxicity (counter line); HT-1080 IDH1 knockdown viability, ATP luminescence, 48 h; Potency, µM (titrated, usually from 46.1 µM), without a hit: at the highest dose activity, negative = toxicity, actives largely listed as cytotoxic; actives 2% (n = 360,000); AID 686971;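 further: potency means the concentration at half of the fitted maximal effect; 0% = DMSO wells and -100% = cell-free medium wells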
#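 Assay cells: HT-1080 with IDH1 knockdown, 750 per well, RPMI/5% FBS. Exposure: 48 h at 37 °C following 2 h pre-incubation. Read: CellTiter-Glo luminescence; fitted concentration-response, curve class assigned.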
# IL1B secr inh – inhibitors of inflammasome signaling (IL-1 beta secretion); THP-1 LPS/ATP IL-1B secretion, AlphaLISA, 16 h; active compounds read low; activity change, % at 57.5 µM; actives 4.7% (n = 360,000); AID 743279; in the data active means activity change below about -50%; inconclusive means mostly about -30% to -49%
#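 Secreted IL-1B measured by AlphaLISA bead assay after 16 h compound exposure of THP-1 cells; compounds (final up to 57.5 uM) added 1 h before LPS (250 ng/mL) and ATP (1.25 mM) stimulation; lower signal means less secretion.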
# TDP1 cell CPT – DT40-hTDP1 cell growth loss with CPT | actives 12% (n = 420,000) | Potency, µM (series often up to 46.2 µM), for the others: at the highest dose activity change, negative = growth inhibition, most hits filed as inhibitors | chicken DT40 Tdp1-/-;hTDP1 cells + 20 nM CPT, ATP luminescence, 48 h; further: potency means the concentration at half of the fitted maximal effect; nearly all actives have a fitted effect of over 55% in size
#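 Chicken DT40 Tdp1-/- cells complemented with human TDP1, 400 cells/well, exposed to compounds plus 20 nM camptothecin for at least 48 h at 37 C; viability read as ATP content by CellTiter-Glo luminescence.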
# uPA generation – cell surface uPA generation inhibition | Potency, µM (highest dose often 38.3 µM), for the others: top-dose activity change, negative = inhibition, hits mostly inhibitors | cell surface uPA generation assay, qHTS | actives 0.31% (n = 330,000) | AID 540303; active means well fitted inhibition curve with a large enough effect; inconclusive means small, poorly fitted or top-dose-only effect; inactive means no such curve, though single readings can be large or run the other way; tested in mouse RAW 264.7 cells; further: potency means the concentration at half of the fitted maximal effect; nearly all actives have a fitted effect of over 55% in size
# * = called active by the depositor; ? = inconclusive; nt = no result shown; [ ] = remark or other dose. This is a sample that favours compounds with a hit; in the whole collection about 19% have one here. Unless noted, the call rests on the fitted dose curve; in most records, active means well fitted curve in the direction sought with a large enough effect; inconclusive means small, poorly fitted or top-dose-only effect, or another doubt; inactive means no such curve, though single readings can be large; an effect the other way counts as inactive or inconclusive. Unless noted, on the % scale 0 is the no-effect control and ±100 the full control effect.
SMILES,HT1080NT lethal,TDP1 cell noCPT,HT1080 IDH1KD tx,IL1B secr inh,TDP1 cell CPT,uPA generation
COc1cc(NC2c3ccccc3C(=O)N2Cc2ccccc2Cl)cc(OC)c1OC (centres undefined),3%,-28%,5%,11,-18%,3%
COc1ccc(CNC(=O)c2cccc3c(-c4ccc(F)c(F)c4)coc23)cc1OC,?,12µM*,16µM*,-10,21µM*,nt
CCOC(=O)C1(C)CCN1C(=O)c1c(F)cccc1F (centres undefined),17%,-15%,13%,7,5%,nt
Cc1ccc(NC(=S)NCc2ccc3c(c2)cc(C)n3C)c(C)c1,1%,23µM*,9%,-2,23µM*,16%
O=C(CSc1nnc(CNC(=O)c2c(F)cccc2F)o1)NCc1ccc(F)cc1,14%,6%,4%,17,-23%,-6%
CCOC(=O)c1c(NC(=O)CSc2nnc(-c3c[nH]c4ccccc34)n2CCOC)sc2c1CCCC2,?,15µM*,-24%,-18,23µM*,?
O=C(CCCCCN1C(=O)[C@@H]2Cc3ccccc3CN2C1=O)Nc1cccc(F)c1,-24%,15µM*,-9%,-4,?,3%
CCOC(=O)c1c(NC(=O)C2CCCN(S(=O)(=O)c3ccccc3)C2)sc2c1CCCC2 (centres undefined),4%,9.2µM*,?,-2,8.2µM*,-1%
COc1ccccc1-c1c(C)nn2c(-c3ccccc3)cc(-c3ccccc3)nc12,nt,-26%,nt,nt,-5%,nt
CCS(=O)(=O)NCCCc1ccccc1,9%,?,4%,-6,21µM*,0%
COc1cc(=O)n2c(c1C(=O)NC(C)c1ccco1)CCN(Cc1cc3ccccc3o1)CC2 (centres undefined),nt,-6%,nt,nt,0%[9.04 µM],nt
CCC(=O)c1ccc(N2CCN(C(=O)c3ccc(F)cc3)CC2)c(F)c1,-20%,10µM*,-7%,6,21µM*,2%
O=C(NCc1cccc(C(F)(F)F)c1)c1cccc(S(=O)(=O)NCc2ccccc2)c1,0%,23µM*,-4%,3,?,3%
O=C(N/N=C1\C(=O)c2cccc3cccc1c23)c1ccc(O)cc1,7%,?,18%,-25,?,2%
COc1cccc(NC(=O)CCc2c(C)nc3ncnn3c2C)c1,nt,-5%,nt,nt,13%,nt
CNC(=S)N1CCc2cc(OC)c(OC)cc2C1COc1ccc(F)cc1 (centres undefined),-27%,0%,?,?,1%,-4%
COCCn1ccc2c(OCC(=O)NCc3ccc(C)cc3)cccc2c1=O,-2%,0%,-3%,-8,-5%,?
COC(=O)CC1(CC(N)=O)SCCS1,-4%,?,?,29,-21%,6%
COc1ccc(-c2cn(-c3ccc(C)cc3)c(S(=O)(=O)CC(=O)Nc3ccc(F)cc3)n2)cc1,nt,21µM*,nt,nt,16µM*,nt
COc1ccc(NC(=O)C2CCN(S(=O)(=O)c3c(C)noc3/C=C/N(C)C)CC2)cc1,0%,9%,12%,7,-3%,-4%
CCCN1CNc2c(c(=O)[nH]c(=S)n2CCc2ccccc2Cl)C1,5%,11µM*,7%,nt,?,nt
CCOC(=O)c1c(NC(=O)CSc2nnc(Cc3ccccc3)o2)sc(C(C)=O)c1C,-8%,21µM*,-13%,-22,21µM*,nt
CCc1c(C#N)c(SCc2c(C)noc2C)nc2c1C(=O)CC(C)(C)C2,-27%,?,-12%,9,26µM*,6%
Cc1cc(C)cc(NC(=O)C2CCN(S(=O)(=O)c3cccc4nonc34)CC2)c1,nt,-19%,nt,nt,-21%,nt
COc1cccc(CN(C)C(=O)c2cccc(S(=O)(=O)N3CCN(c4ccc(F)cc4)CC3)c2)c1OC,-1%,13µM*,-3%,?,21µM*,-9%
SMILES,HT1080NT lethal,TDP1 cell noCPT,HT1080 IDH1KD tx,IL1B secr inh,TDP1 cell CPT,uPA generation
O=c1[nH]c(NC2CCN(S(=O)(=O)c3ccccc3C(F)(F)F)CC2)nc2c1CCCC2,-7%,7.3µM*,-6%,-4,6.5µM*,18%
O=C1CC(NS(=O)(=O)c2ccc([N+](=O)[O-])cc2)CN1c1cccc(F)c1 (centres undefined),-10%,?,-8%,1,-12%,4%
CC1OC(CCc2cccc(Cl)c2)Cc2[nH][nH]c(=O)c21 (centres undefined),-13%,-58%,-13%,9,-39%,nt
CCOc1ccccc1NC(=O)c1c(NCc2ccc(C)o2)sc2c1CCCCC2,nt,2.9µM*,nt,nt,4.6µM*,nt
O=C(C=Cc1cccs1)c1ccc(Cl)s1,-19%,?,-2%,-16,-5%,-2%
Cc1ccc(N=Nc2ccc(O)c3ncccc23)cc1,?,13µM*,1.6µM*,2,13µM*,-7%
CCCNC(=O)C1(C)CCCN(Cc2csc3ccccc23)C1 (centres undefined),-11%,?,-26%,23,?,nt
Cc1cc(O)c(C(C)C)cc1NC(=O)Nc1cccc2ccccc12,-14%,?,-9%,-66*,-25%,5%
CC1(C2CCN(Cc3c[nH]c4ccccc34)CC2)NC(=O)N(CCN2CCOCC2)C1=O (centres undefined),nt,-24%,nt,nt,5%,nt
CCC(C)[C@H]1O[C@]2(C=C[C@@H]1C)C[C@@H]1C[C@@H](C/C=C(\C)[C@@H](O[C@H]3C[C@H](OC)[C@@H](O[C@H]4C[C@H](OC)[C@H](NC(C)=O)[C@H](C)O4)[C@H](C)O3)[C@@H](C)/C=C/C=C3\CO[C@@H]4[C@H](O)C(C)=C[C@@H](C(=O)O1)[C@]34O)O2 (some centres undefined),nt,2.7µM*,nt,nt,4.2µM*,nt
Oc1c(Cl)cc(Cl)c2c1NCCC2,-2%,10µM*,-22%,14,6.5µM*,-1%
FC(F)(F)C(F)(F)c1nc2nc(Cl)c(Cl)nc2[nH]1,-16%,?,?,52,?,nt
COc1cccc(-c2cc(NCc3ccccc3OC)ncn2)c1,nt,?,nt,nt,4.1µM*,nt
COc1ccc2c(c1)Cc1sc(NC(=O)c3ccc(Cl)cc3)nc1-2,nt,13µM*,nt,nt,21µM*,nt
CCOc1ccc(NC(=O)CSc2oc(-c3ccc(C)cc3)nc2S(=O)(=O)c2ccc(C)cc2)cc1,nt,5.8µM*,nt,nt,7.3µM*,nt
COc1ccc(C(=O)C(C)[n+]2ccc(C)c3ccccc32)cc1[N+](=O)[O-] (centres undefined),-9%,7.3µM*,-10%,0,18µM*,3%
Cc1ccc(NC(=O)C2=C(C(=O)O)CCCC2)cc1F,-8%,-11%,-3%,-1,2%,0%
CCOC(=O)C1CCN(c2ncnc3c2cnn3C)CC1,-3%,-27%,-2%,-1,3%,1%
COc1ccccc1CNC(=O)COC(=O)c1cccc(-n2cnnn2)c1,4%,23%,16%,44,-9%,3%
O=C(Oc1ccccc1Cl)c1cc(-c2ccc3c(c2)OCCO3)on1,nt,6%,nt,nt,-6%,nt
